# Laboratory results as given in a collection of fitness landscapes (doi:10.1016/j.celrep.2020.107928).
# In all, about 81,000 sequences were measured (“one-hybrid fitness for binding parS DNA”: median about -0.17, highest 2% from about 0.51 on). The sample holds the highest values, similar sequences and a random draw of the others, so the mix is not that of the screen.
# B1: Caulobacter ParB omega fusion; a variant is named by its letters at X, in order, B8GW30 (parent)
# chain: MESVVVGEPGMSEGRRGLGRGLSALLGEVDAAPAQAPGEQLGGSREAPIEILQRNPDQPRRTFREEDLEDLSNSIREKGVLQPILVRPSPDTAGEYQIVAGERAWRAAQRAGLKTVPIMVRELDDLAVLEIGIIENVQRADLNVLEEALSYKVLMEKFERTQENIAQTIGKSXSHVANXMRLLXLPDEVQSYLVSGELTAXHARAIAAAADPVALAKQIIEGGLSVRETEALARKAPNLSAGKSKGGRPPRVKDTDTQALESDLSSVLGLDVSIDHRGSTGTLTITYATLEQLDDLCNRLTRGI
# Variants of: B1
# Assay: one-hybrid fitness for binding parS DNA (scaled: cognate 1, non-cognate 0); higher = stronger binding
# Details: with parS DNA site
# How it was run: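 Fitness is the rescaled log change in variant-to-wild-type read ratio, measured by Illumina sequencing of plasmids before and after bacterial one-hybrid selection. The scale puts cognate at 1 and non-cognate at 0. Selection of Caulobacter ParB libraries, four specificity codons randomised, took place in E. coli USO with a HIS3 reporter, site 19 bp from the promoter, over 48 hours at 37°C on M9-minus-histidine with 0.1 mM IPTG and 5 mM 3-AT.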
row,Variant,one-hybrid fitness for binding parS DNA
1,GLVV,≤ 0.2
2,RWLT,0.556
3,RWQD,≤ 0.2
4,RWQN,0.264
5,RWVT,0.43
6,RWKQ,≤ 0.2
7,RWST,0.665
8,RWSN,0.318
9,RWKT,0.811
10,RWSD,≤ 0.2
11,RWQT,0.618
12,THYN,≤ 0.2
13,TFIW,≤ 0.2
14,SPRC,≤ 0.2
15,DYFS,≤ 0.2
16,HAPN,≤ 0.2
17,RKAW,≤ 0.2
18,FTYI,≤ 0.2
19,RVVV,≤ 0.2
20,SIHC,≤ 0.2
21,LMAG,≤ 0.2
22,QCAE,≤ 0.2
23,RLAR,≤ 0.2

row,Variant,one-hybrid fitness for binding parS DNA
1,RLAC,0.995
2,RLFC,0.948
3,RLFH,0.258
4,RLAM,0.342
5,RLFP,≤ 0.2
6,FKTR,≤ 0.2
7,LCPN,≤ 0.2
8,GYEP,≤ 0.2
9,RAPA,0.231
10,DACA,≤ 0.2
11,RAIA,0.461
12,RACA,0.609
13,RANA,0.595
14,NANA,≤ 0.2
15,RADA,0.563
16,RAYA,0.602
17,FRDR,≤ 0.2
18,TQKT,≤ 0.2
19,WTHY,≤ 0.2
20,REHK,≤ 0.2
21,GALF,≤ 0.2
22,VMFV,≤ 0.2
23,LLFI,≤ 0.2

row,Variant,one-hybrid fitness for binding parS DNA
1,NAQA,≤ 0.2
2,RARA,0.658
3,DARA,≤ 0.2
4,RAQA,0.548
5,NARA,≤ 0.2
6,PICM,≤ 0.2
7,LVHY,≤ 0.2
8,WEWS,≤ 0.2
9,SNSE,≤ 0.2
10,RTND,≤ 0.2
11,RTNS,0.874
12,RTDH,≤ 0.2
13,RTDN,0.404
14,RTNN,0.424
15,RTDS,0.989
16,FLHS,≤ 0.2
17,LGVG,≤ 0.2
18,ALYT,≤ 0.2
19,QTLN,≤ 0.2
20,DVLN,≤ 0.2
21,TSTW,≤ 0.2
22,EGNL,≤ 0.2
23,RQDQ,≤ 0.2

row,Variant,one-hybrid fitness for binding parS DNA
1,RQDC,0.863
2,RQNN,0.435
3,RQDK,≤ 0.2
4,RQND,0.221
5,RQNC,0.947
6,AQKR,≤ 0.2
7,ICTY,≤ 0.2
8,TAVI,≤ 0.2
9,FVPC,≤ 0.2
10,LNCS,≤ 0.2
11,RVAA,0.582
12,RVFA,0.611
13,NVAA,≤ 0.2
14,DVAA,≤ 0.2
15,ELAG,≤ 0.2
16,GGPT,≤ 0.2
17,CRIG,≤ 0.2
18,ILFC,≤ 0.2
19,DQVG,≤ 0.2
20,LIPT,≤ 0.2
21,RQIS,0.87
22,RQPN,≤ 0.2
23,RQPS,0.535

row,Variant,one-hybrid fitness for binding parS DNA
1,RQPT,0.387
2,RQIT,0.647
3,RQID,≤ 0.2
4,RQPC,0.426
5,RQIP,≤ 0.2
6,RQIR,≤ 0.2
7,RQIC,0.735
8,RQIY,0.256
9,RQPP,≤ 0.2
10,PHRE,≤ 0.2
11,KTEC,≤ 0.2
12,QHGS,≤ 0.2
13,NLTC,≤ 0.2
14,VSIA,≤ 0.2
15,TPVW,≤ 0.2
16,SHLF,≤ 0.2
17,STKF,≤ 0.2
18,TPQT,≤ 0.2
19,VRSR,≤ 0.2
20,VFSG,≤ 0.2
21,HISS,≤ 0.2
22,ADIG,≤ 0.2
23,PGTC,≤ 0.2

row,Variant,one-hybrid fitness for binding parS DNA
1,LVVH,≤ 0.2
2,HWLK,≤ 0.2
3,MKPK,≤ 0.2
4,SPFG,≤ 0.2
5,RLDR,≤ 0.2
6,RLNT,0.908
7,RLDT,0.806
8,RLDM,0.299
9,RLNP,≤ 0.2
10,RLNN,0.455
11,HMTH,≤ 0.2
12,YIMG,≤ 0.2
13,ADTW,≤ 0.2
14,VKGM,≤ 0.2
15,WSTL,≤ 0.2
16,RAVK,≤ 0.2
17,RAVQ,0.23
18,RAVT,0.77
19,RAKD,≤ 0.2
20,RAKN,0.462
21,RAKT,0.824
22,RMYE,≤ 0.2
23,FKCS,≤ 0.2

row,Variant,one-hybrid fitness for binding parS DNA
1,AGFC,≤ 0.2
2,RTFS,1.03
3,RTAD,≤ 0.2
4,RTFP,≤ 0.2
5,RTFH,0.246
6,RTAS,0.968
7,RTAP,≤ 0.2
8,LFRV,≤ 0.2
9,GSFC,≤ 0.2
10,RVWI,≤ 0.2
11,RWKP,≤ 0.2
12,RWKH,0.228
13,RWVS,0.616
14,RWVY,≤ 0.2
15,RWYY,0.248
16,RWVP,≤ 0.2
17,RWKS,0.961
18,RWKY,0.565
19,RWVN,≤ 0.2
